Results on seven compounds are retold here after PubChem BioAssay (EPA / NIEHS).

A short description of experiment [1]: APR_HepG2_CellLoss_72hr: Apredica 72-hour HepG2 Assay for Cell Loss (AID 2282915). As to conditions: high-content imaging. The procedure, abridged: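 Cell number comes from Hoechst 33342-labelled nuclei, imaged at 20x after 3.7% formaldehyde fixation. Dosing was 0.39–200 uM, ten concentrations in duplicate, 0.5% DMSO final, for 72 h. Bidirectional fit relative to DMSO baseline.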

Experiment [2] is described as follows: APR_HepG2_P-H2AX_72hr: Apredica 72-hour HepG2 Assay for H2AX Phosphorylation (AID 2282916).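 Also: phospho-histone H2A.x immunostain intensity per cell marking DNA damage.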 As to conditions: imaging, actives raise or lower the signal. In short, it runs like this:
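Phospho-histone H2A.x immunofluorescence, multiplexed with Hoechst and c-Jun, quantified by high-content imaging. Compounds applied to HepG2 for 72 h across ten concentrations (0.39–200 uM, 0.5% DMSO), in duplicate; DMSO baseline.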

Experiment [3] can be described thus: APR_HepG2_MitoticArrest_72hr: Apredica 72-hour HepG2 Assay for Mitotic Arrest (AID 2282918). To be noted: high-content imaging, actives raise or lower the signal. In short, it runs like this:
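Mitotic arrest in HepG2 is scored from phospho-histone H3 staining after 72 hr dosing across 0.39–200 uM, with DMSO at 0.5% v/v. Nuclei are identified by Hoechst 33342 and fluorescence intensity is quantified per cell.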

Experiment [4] is described as follows: APR_HepG2_MicrotubuleCSK_72hr: Apredica 72-hour HepG2 Assay for Microtubule CSK Stabilty (AID 2282919). As to conditions: HepG2 microtubule cytoskeleton, high-content imaging, actives raise or lower the signal. The procedure, abridged: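 High-content imaging of alpha-tubulin staining in fixed HepG2 cells after 72 hr treatment with ten concentrations from 0.39 to 200 uM (0.5% DMSO). Fitting was bidirectional against DMSO; taxol served as positive control.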

Experiment [5] in a line: APR_HepG2_P-H2AX_24hr: Apredica 24-hour HepG2 Assay for H2AX Phosphorylation (AID 2282920). To be noted: high-content imaging, actives raise or lower the signal. In short, it runs like this:
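Signal comes from a FITC-labeled secondary detecting phospho-histone H2A.x in fixed HepG2 cells, quantified by automated imaging at 20x. Dosing ran 24 hr across 0.39–200 uM with 0.5% v/v DMSO.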

A short description of experiment [6]: APR_HepG2_StressKinase_72hr: Apredica 72-hour HepG2 Assay for Stress Kinase (AID 2282921). As to conditions: HepG2 stress kinase (phospho-c-Jun) imaging, actives raise or lower the signal. In short, it runs like this: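 Stress kinase signal is phospho-c-Jun immunofluorescence (1:500 primary, Cy3 secondary) in fixed, permeabilized human HepG2 cells imaged at 20x. Exposure lasted 72 hr over ten concentrations from 0.39 to 200 uM, 0.5% DMSO, in duplicate. Bidirectional fit versus DMSO.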

A short description of experiment [7]: APR_HepG2_StressKinase_24hr: Apredica 24-hour HepG2 Assay for Stress Kinase (AID 2282922). To be noted: HepG2 stress kinase (phospho-c-Jun) imaging, actives raise or lower the signal. In short, it runs like this: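 High-content imaging of phospho-c-Jun immunofluorescence in fixed, permeabilized HepG2 cells after 24 h dosing. Ten concentrations, 0.39 to 200 uM, run in duplicate at 0.5% v/v DMSO; gain or loss of signal versus DMSO.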

Experiment [8] is described as follows: APR_HepG2_MitoMass_72hr: Apredica 72-hour HepG2 Assay for Mitochondrial Mass (AID 2282924).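 Also: MitoTracker Red CMXRos stain intensity per cell imaged as mitochondrial mass.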 As to conditions: high-content imaging, actives raise or lower the signal. In short, it runs like this: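 Readout is imaged MitoTracker Red (250 nM, 30 min, pre-fixation) signal, fitted bidirectionally against DMSO baseline. Human HepG2 liver cells received compound 0.39–200 uM in duplicate for 72 hr, final DMSO 0.5%.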

Experiment [9] in a line: APR_HepG2_NuclearSize_72hr: Apredica 72-hour HepG2 Assay for Nuclear Size (AID 2282925). To be noted: high-content imaging, actives raise or lower the signal. In short, it runs like this: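 Nuclear size was read by high-content imaging of Hoechst 33342 stain after formaldehyde fixation. Compounds ran 72 h on HepG2 at 0.39 to 200 uM, with final DMSO 0.5% v/v. Curves fitted both directions relative to DMSO control.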

Experiment [10] in a line: ATG_CRE_CIS: Attagene CIS-FACTORIAL HepG2 Assay for human cAMP Responsive Element (CRE) binding protein 3 (AID 2282926). As to conditions: HepG2 CRE cis-reporter, Attagene multiplexed mRNA; actives raise or lower the signal. In short, it runs like this:
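Cells carrying cis-regulated reporter constructs respond through their own endogenous factors. After 24 h treatment, RNA is reverse-transcribed, amplified, labelled and sized by capillary electrophoresis; up- and down-regulation are both scored against vehicle.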

Experiment [11] concerns the target CCAAT/enhancer-binding protein beta (Homo sapiens) (UniProt P17676). The experiment can be described thus: ATG_C_EBP_CIS: Attagene CIS-FACTORIAL HepG2 Assay for human CCAAT/Enhancer Binding Protein (C/EBP) beta (AID 2282927). As to conditions: HepG2 Attagene cis-factorial transcription factor reporter; actives raise or lower the signal. In short, it runs like this:
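Changes in reporter mRNA, rather than exogenous chimeric receptor activity, reflect native C/EBP signalling in transfected HepG2 cells dosed for 24 h; transcripts are detected by RT-PCR and capillary electrophoresis.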

Experiment [12] in a line: ATG_CMV_CIS: Attagene CIS-FACTORIAL HepG2 Assay for human CMV (Internal Marker) (AID 2282928).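 Also: endpoint acts as a background internal control marker rather than a target.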 As to conditions: HepG2 CMV promoter reporter, transcription factor profiling; actives raise or lower the signal. In short, it runs like this: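 Fluorescence intensity of RT-PCR-derived reporter fragments, resolved by capillary electrophoresis, gives the signal. HepG2 liver cells bearing transfected cis-element reporters were treated 24 h; activity in either direction was fit relative to DMSO-treated controls.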

The nature of experiment [13]: ATG_DR4_LXR_CIS: Attagene CIS-FACTORIAL HepG2 Assay for human Liver X Receptor (LXR), DR4 submotif (AID 2282929). To be noted: HepG2 Attagene DR4 cis-reporter, mRNA transcription; actives raise or lower the signal. The procedure, abridged: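 Cells were transfected with multiple reporter transcription units, exposed to chemicals for 24 hours, then lysed for RNA. Reporter mRNA induction was measured by RT-PCR with capillary electrophoresis detection and fitted in both directions relative to DMSO.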

The target in experiment [14] is Aryl hydrocarbon receptor (Homo sapiens) (UniProt P35869). The experiment can be described thus: ATG_Ahr_CIS: Attagene CIS-FACTORIAL HepG2 Assay for human Aryl Hydrocarbon Receptor (Ahr) (AID 2282930). To be noted: HepG2 AhR cis-factorial reporter transcription; actives raise or lower the signal. In short, it runs like this: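 HepG2, transient MRTU (cis) transfection, 24 h exposure. RNA → cDNA → PCR → 6-FAM primer extension → HpaI 2 h 37 C → CE. Fit: bidirectional, DMSO baseline.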
Aryl hydrocarbon receptor (Homo sapiens), sequence (P35869 whole entry, looked up): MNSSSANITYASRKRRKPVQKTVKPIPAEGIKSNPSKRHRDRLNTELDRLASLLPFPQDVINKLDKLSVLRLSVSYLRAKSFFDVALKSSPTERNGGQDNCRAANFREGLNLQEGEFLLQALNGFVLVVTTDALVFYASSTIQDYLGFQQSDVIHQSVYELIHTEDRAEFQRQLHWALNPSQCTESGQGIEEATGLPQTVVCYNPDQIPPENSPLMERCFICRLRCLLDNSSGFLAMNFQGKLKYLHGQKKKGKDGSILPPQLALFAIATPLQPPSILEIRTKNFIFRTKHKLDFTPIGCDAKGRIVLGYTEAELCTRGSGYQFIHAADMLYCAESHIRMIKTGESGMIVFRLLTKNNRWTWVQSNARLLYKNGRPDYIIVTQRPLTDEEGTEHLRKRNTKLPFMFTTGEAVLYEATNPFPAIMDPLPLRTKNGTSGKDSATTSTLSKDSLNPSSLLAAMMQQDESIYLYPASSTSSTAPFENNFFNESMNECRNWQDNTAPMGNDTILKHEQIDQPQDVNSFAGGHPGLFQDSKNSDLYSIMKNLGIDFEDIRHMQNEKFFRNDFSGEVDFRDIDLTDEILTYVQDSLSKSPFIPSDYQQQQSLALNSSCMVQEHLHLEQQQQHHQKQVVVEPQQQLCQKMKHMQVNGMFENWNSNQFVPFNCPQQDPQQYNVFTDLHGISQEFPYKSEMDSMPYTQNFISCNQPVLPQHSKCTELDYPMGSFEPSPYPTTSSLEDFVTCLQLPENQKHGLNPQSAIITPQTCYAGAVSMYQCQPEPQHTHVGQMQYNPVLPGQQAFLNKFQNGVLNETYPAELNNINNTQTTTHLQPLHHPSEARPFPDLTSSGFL

Experiment [15] in a line: ATG_AP_1_CIS: Attagene CIS-FACTORIAL HepG2 Assay for human Activator Protein 1 (AP-1) (AID 2282931). As to conditions: HepG2 Attagene cis-factorial AP-1 reporter mRNA; actives raise or lower the signal. The procedure, abridged:
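Endogenous transcription-factor activity in human HepG2 liver cells is read through a cis-promoter reporter transcript, sampled 24 h after dosing. Detection uses RT-PCR with capillary electrophoresis; values come from bidirectional fitting relative to DMSO.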

Experiment [16] in a line: ATG_AP_2_CIS: Attagene CIS-FACTORIAL HepG2 Assay for human Activator Protein 2 (AP-2) (AID 2282932). As to conditions: HepG2 AP-2 cis-reporter, Attagene transcription factor profiling; actives raise or lower the signal. The procedure, abridged: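 Endogenous transcription factor activity is reported through transfected multiplex reporter constructs in HepG2, after 24 h of compound exposure. Transcripts were quantified by RT-PCR and capillary electrophoresis of fluorescent fragments. Bidirectional fit against DMSO.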

The nature of experiment [17]: ATG_BRE_CIS: Attagene CIS-FACTORIAL HepG2 Assay for human Bone Morphogenetic Protein (BMP) Response Element (BRE) (AID 2282933). As to conditions: HepG2 BMP response element reporter, Attagene transcription factor profiling; actives raise or lower the signal. In short, it runs like this: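 After a 24 h chemical treatment, transiently transfected HepG2 cells were lysed for RNA; reporter transcripts were quantified by fluorescent RT-PCR and capillary electrophoresis, normalised to DMSO.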

Experiment [18] deals with Retinoic acid receptor alpha (Homo sapiens) (UniProt P10276). Kind of experiment: ATG_DR5_RAR_CIS: Attagene CIS-FACTORIAL HepG2 Assay for human Retinoic Acid Receptor Alpha (RARE), DR5 submotif (AID 2282934). As to conditions: HepG2 Attagene cis-factorial RARE DR5 reporter, mRNA; actives raise or lower the signal. The procedure, abridged: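 HepG2, transient cis-reporter transfection, 24 h exposure. mRNA readout: RT-PCR, FAM label, HpaI cut, capillary electrophoresis. DMSO baseline, gain/loss fitting.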
Retinoic acid receptor alpha (Homo sapiens), sequence (P10276 whole entry, looked up): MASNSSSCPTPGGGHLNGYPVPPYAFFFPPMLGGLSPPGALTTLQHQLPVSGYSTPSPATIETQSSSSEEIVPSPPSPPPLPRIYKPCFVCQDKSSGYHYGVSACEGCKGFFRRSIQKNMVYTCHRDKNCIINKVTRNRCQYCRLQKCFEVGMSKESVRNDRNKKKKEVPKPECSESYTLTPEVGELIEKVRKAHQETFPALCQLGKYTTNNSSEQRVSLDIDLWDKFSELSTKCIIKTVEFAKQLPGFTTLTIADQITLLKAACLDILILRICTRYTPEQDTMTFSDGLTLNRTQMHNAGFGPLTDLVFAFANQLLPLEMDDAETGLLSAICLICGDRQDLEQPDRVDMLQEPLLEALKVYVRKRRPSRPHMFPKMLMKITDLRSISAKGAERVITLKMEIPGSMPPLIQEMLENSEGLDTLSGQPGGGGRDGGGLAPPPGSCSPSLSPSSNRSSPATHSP

Experiment [19] can be described thus: APR_HepG2_p53Act_72hr: Apredica 72-hour HepG2 Assay for p53 Activation (AID 2282923).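 Also: average cellular p53 protein immunofluorescence intensity in HepG2 cells.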 To be noted: high-content imaging, actives raise or lower the signal. The procedure, abridged:
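After 72 h with compound (ten points, 0.39 to 200 uM, final DMSO 0.5% v/v), fixed HepG2 cells were labelled with sheep anti-p53 and Hoechst 33342 and imaged; gain or loss versus DMSO scored.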

Active and inactive are the calls of the source. The calls were made as follows: active = hit-call score of the fitted dose curve at least 0.9, where 1 is the maximum; inactive = score below 0.9.

CCAAT/enhancer-binding protein beta (Homo sapiens), sequence (P17676 whole entry, looked up): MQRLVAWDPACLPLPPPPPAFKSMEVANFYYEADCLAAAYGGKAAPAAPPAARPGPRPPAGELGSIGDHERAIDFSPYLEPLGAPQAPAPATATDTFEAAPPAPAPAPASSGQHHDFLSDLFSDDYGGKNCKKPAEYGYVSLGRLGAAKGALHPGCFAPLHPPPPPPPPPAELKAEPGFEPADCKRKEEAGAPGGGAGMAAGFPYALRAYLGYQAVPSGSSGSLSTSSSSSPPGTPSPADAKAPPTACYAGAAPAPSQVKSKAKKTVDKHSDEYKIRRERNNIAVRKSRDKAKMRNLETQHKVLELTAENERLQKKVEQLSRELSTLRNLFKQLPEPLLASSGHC

`O=c1[nH]cnc2c1ncn2[C@H]1CC[C@@H](CO)O1`: the compound was classed as inactive in [1], in experiment [2], in [3], in experiment [4], in [5] and in [6]. Also, the call in [7], in experiment [8], in [9], in experiment [10], in experiment [11] and in [12] was inactive. Also, the compound was called inactive in experiment [13], in [14], in experiment [15], in experiment [16], in experiment [17] and in experiment [18].
For the compound `C[C@]12C=CC(=O)C=C1CC[C@H]1[C@@H]3C[C@@H](O)[C@](O)(C(=O)CO)[C@@]3(C)C[C@H](O)[C@@]12F`, the outcome in experiment [1], in experiment [2], in experiment [3], in [4], in experiment [5] and in experiment [6] was inactive. For the same compound, the result in [7], in [19], in experiment [8], in [9], in [10] and in experiment [11] was inactive. Besides, the call in experiment [12], in experiment [13], in [14], in [15], in [16] and in experiment [17] was inactive.
Take `c1ccc(C(O[C@@H]2CCCN(CCc3ccc4c(c3)OCO4)C2)c2ccccc2)cc1`: the AC50 is 98.3 µM (active) in experiment [1]; 96 µM (active) in experiment [2]; 57.8 µM (active) in experiment [3]; 103 µM (active) in experiment [5]; 100 µM (active) in [6]; 63.3 µM (active) in [19]. The AC50 in experiment [8] is 99.7 µM (active); in experiment [13], 47.4 µM (active); in [14] it was 18.1 µM (active); in [15] it was 52.1 µM (active); in experiment [17], 33 µM (active). The call in [4], in [7], in experiment [9], in experiment [10], in experiment [11] and in [16] was inactive.
Consider `CCCCOC(=O)c1ccccc1`, for which the call in experiment [1], in [2], in experiment [3], in [4], in experiment [5] and in experiment [6] was inactive. The call in experiment [7], in [19], in experiment [8], in [9], in [10] and in experiment [11] was inactive. Also, the call in [12], in [13], in experiment [15], in experiment [16] and in experiment [18] was inactive.
As for `O=C(O)c1ccc2c(c1)nc(C(=O)NC1CCN(C3CC3)CC1)n2Cc1cc(-c2ccc(Cl)s2)on1`, the compound was called inactive in experiment [1], in experiment [2], in experiment [3], in experiment [4], in experiment [5] and in [6]. Moreover, the compound was called inactive in experiment [7], in [19], in [8], in [9], in [10] and in experiment [11]. For the same compound, the call in [12], in experiment [13], in experiment [14], in experiment [15], in experiment [16] and in [17] was inactive.
`Cc1ccc(S(=O)(=O)NC(=O)NN2CCCCCC2)cc1`: the call in [1], in experiment [2], in experiment [3], in experiment [4], in [5] and in experiment [6] was inactive. Further, the result in experiment [7], in [8], in [9], in experiment [10], in experiment [11] and in [12] was inactive. In addition, the result in experiment [13], in experiment [14], in experiment [15], in experiment [16] and in experiment [18] was inactive.
As for `O=C(NO)C1(NS(=O)(=O)c2ccc(Oc3ccc(F)cc3)cc2)CCOCC1`, the AC50 was 65.4 µM (active) in experiment [1] and 100 µM (active) in experiment [2]. In addition, the compound was classed as inactive in experiment [3], in experiment [4], in [5], in experiment [6], in experiment [7] and in experiment [8]. For the same compound, the result in experiment [9], in experiment [10], in experiment [11], in experiment [12], in [13] and in [14] was inactive. Also, the call in [15], in experiment [16], in experiment [17] and in experiment [18] was inactive.

A word on the AC50: it is the concentration giving half of the maximal activity seen.
